Structures can show the parent of a compound that is named as a salt.
Tests used:
[1] = tested on: S. cerevisiae SK1 pCDA2-eGFP (USY613), sporulating; assay: CDA2-GFP sporulation assay sensitivity score (z-score vs DMSO controls); higher = stronger inhibition of sporulation, active = hit call of the paper;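 also: active if sensitivity score above 5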
[2] = tested on: S. cerevisiae NKY1551 his4x/his4B, sporulating; assay: HIS4 meiotic recombination assay sensitivity score (z-score vs DMSO controls); higher = stronger inhibition of sporulation/recombination, active = hit call of the paper;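 also: active if sensitivity score above 5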
[3] = tested on: S. cerevisiae AD1-9 (efflux-pump deficient), vegetative growth in YPD; assay: growth sensitivity score (doubling time z-score vs DMSO controls); higher = slower growth, strongly negative scores also mark growth inhibition (complete suppression), active = hit call of the paper
Method in brief: (§1)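 Optical density of Saccharomyces cerevisiae cultures in microtiter plates was followed every 15 min for 24 hours after seeding at an OD600 of 0.065. Eight solvent-only wells were run per experiment. Growth sensitivity scores were found by subtracting the solvent-only mean from the compound mean and dividing by the solvent-only standard deviation.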

[4] = tested on: S. cerevisiae BY4741 (wild-type), vegetative growth in YPD; assay: as above
Method in brief: as §1

| SMILES | CDA2-GFP sporulation assay sensitivity score [1] | HIS4 meiotic recombination assay sensitivity score [2] | growth sensitivity score [3] | growth sensitivity score [4] |
| --- | --- | --- | --- | --- |
| COC(=O)Nc1nc2cc(C(=O)c3ccc(F)cc3)ccc2[nH]1 [Flubendazole] (stock concentration (mM, diluted 1:100): 10) | 0.4 (inactive) | -2.01 (inactive) | 12.3 (active) | 2.6 (active) |
| CCOc1cc(N)c(Cl)cc1C(=O)NCC1CN(Cc2ccc(F)cc2)CCO1 (centres undefined) [Mosapride citrate] (stock concentration (mM, diluted 1:100): 6.9) | 1.67 (inactive) | -0.43 (inactive) | 17.2 (active) | 3.25 (active) |
| CC#C[C@]1(O)CC[C@H]2[C@@H]3CCC4=CC(=O)CCC4=C3[C@@H](c3ccc(N(C)C)cc3)C[C@@]21C [Mifepristone] (stock concentration (mM, diluted 1:100): 10) | 9.91 (inactive) | 2.99 (inactive) | 172 (active) | -2.51 |
| COC(=O)C1=C(C)NC(C)=C(C(=O)OCC(C)C)C1c1ccccc1[N+](=O)[O-] (centres undefined) [Nisoldipine] (stock concentration (mM, diluted 1:100): 10) | -0.05 (inactive) | -2.61 (inactive) | 89.2 (active) | 57 (active) |
| CC[C@H](C)C(=O)O[C@H]1CCC=C2C=C[C@H](C)[C@H](CC[C@@H]3C[C@@H](O)CC(=O)O3)[C@H]21 [Mevastatin] (stock concentration (mM, diluted 1:100): 10) | 0.51 (inactive) | 1.32 (inactive) | 130 (active) | 2.89 (active) |
| Cc1nc(=O)c2cc(CN(C)c3ccc(C(=O)N[C@@H](CCC(=O)O)C(=O)O)s3)ccc2[nH]1 [Raltitrexed] (stock concentration (mM, diluted 1:100): 10) | -2.11 (inactive) | -0.01 (inactive) | -3.39 | -0.14 (inactive) |
